In PubChem BioAssay (EPA / NIEHS):
Active and inactive are the calls of the source. Rule for the calls: active = hit-call score of the fitted dose curve at least 0.9, where 1 is the maximum; inactive = score below 0.9.

Columns and labels:
Details in all cases: mRNA level, 48 h; actives raise or lower the signal
[1] = read-out: Cytochrome P450 3A7 (Homo sapiens) (UniProt P24462); assay: LTEA_HepaRG_CYP3A7: Life Technologies and Expression Analysis (LTEA) Assay for CYP3A7 using HepaRG (AID 2283492)
In short: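 CYP3A7 transcript levels were read by TaqMan qRT-PCR on Fluidigm arrays after 48 h chemical exposure of human HepaRG cells, with housekeeping-gene normalisation. Eight half-log concentrations up to 100 uM in 0.5% DMSO were tested in duplicate.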

[2] = read-out: CYP3A5 (gene 1577); assay: LTEA_HepaRG_CYP3A5: Life Technologies and Expression Analysis (LTEA) Assay for CYP3A5 using HepaRG (AID 2283493)
In short: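 Differentiated HepaRG cells in serum-free induction medium were dosed 48 h with test chemicals (8-point half-log series, top 100 uM, 0.5% DMSO, duplicate). CYP3A5 mRNA measured by qRT-PCR, normalized to ACTB, GAPDH, POLR2A; bidirectional fit versus DMSO.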

[3] = read-out: Fatty Acid-Binding Protein 1 (FABP1), FABP1 (gene 2168); assay: LTEA_HepaRG_FABP1: Life Technologies and Expression Analysis (LTEA) Assay for Fatty Acid-Binding Protein 1 (FABP1) using HepaRG (AID 2283494)
In short: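 Differentiated human HepaRG cells were exposed in duplicate for 48 h in serum-free induction medium to 8-point half-log concentration series topping at 100 uM in 0.5% DMSO. FABP1 mRNA measured by TaqMan qRT-PCR, normalized to ACTB/GAPDH/POLR2A; bidirectional fit versus DMSO.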

[4] = read-out: Cytochrome P450 4A22 (Homo sapiens) (UniProt Q5TCH4); assay: LTEA_HepaRG_CYP4A22: Life Technologies and Expression Analysis (LTEA) Assay for Cytochrome P450 4A22 (CYP4A22) using HepaRG (AID 2283495)
In short: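 HepaRG, 48 h post-plating -> serum-free induction medium; dosed 48 h, duplicate, 8 conc. (100 uM top, half-log), 0.5% DMSO. Readout: CYP4A22 mRNA by qRT-PCR, ACTB/GAPDH/POLR2A normalization; gain/loss fit relative to DMSO.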

[5] = read-out: Cytochrome P450 7A1 (Homo sapiens) (UniProt P22680); assay: LTEA_HepaRG_CYP7A1: Life Technologies and Expression Analysis (LTEA) Assay for Cytochrome P450 7A1 (CYP7A1) using HepaRG (AID 2283496)
In short: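 Gene expression endpoint in human HepaRG liver cells treated for 48 h with test chemicals (up to 100 uM, 0.5% DMSO). Values come from bidirectional concentration-response fitting versus DMSO.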

[6] = read-out: Glutathione S-Transferase (GSTA2), GSTA2 (gene 2939); assay: LTEA_HepaRG_GSTA2: Life Technologies and Expression Analysis (LTEA) Assay for Glutathione S-Transferase (GSTA2) using HepaRG (AID 2283497)
In short: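 Human HepaRG cells, plated 48 h, then exposed in serum-free induction medium for 48 h to eight half-log concentrations up to 100 uM in 0.5% DMSO, duplicate. GSTA2 mRNA by qRT-PCR, normalized to ACTB/GAPDH/POLR2A; bidirectional fit versus DMSO.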

[7] = read-out: Glutamate-cysteine ligase catalytic (GCLC), GCLC (gene 2729); assay: LTEA_HepaRG_GCLC: Life Technologies and Expression Analysis (LTEA) Assay for Glutamate-cysteine ligase catalytic (GCLC) using HepaRG (AID 2283498)
In short: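 Differentiated human HepaRG cells, plated 48 h then switched to serum-free induction medium, were exposed in duplicate for 48 h to 8 half-log concentrations topping at 100 uM in 0.5% DMSO. GCLC mRNA was quantified by qRT-PCR against ACTB, GAPDH and POLR2A.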

[8] = read-out: growth arrest and DNA damage 45 (GADD45G), GADD45G (gene 10912); assay: LTEA_HepaRG_GADD45G: Life Technologies and Expression Analysis (LTEA) Assay for growth arrest and DNA damage 45 (GADD45G) using HepaRG (AID 2283499)
In short: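 HepaRG, 48 h exposure, top 100 uM, half-log 8-point series, 0.5% DMSO vehicle, duplicates. Readout: GADD45G transcript by qRT-PCR (Fluidigm array), housekeeping-normalised (ACTB/GAPDH/POLR2A). Bidirectional curve fit vs DMSO baseline.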

[9] = read-out: Glutamate-cysteine ligase regulatory (GCLM), GCLM (gene 2730); assay: LTEA_HepaRG_GCLM: Life Technologies and Expression Analysis (LTEA) Assay for Glutamate-cysteine ligase regulatory (GCLM) using HepaRG (AID 2283500)
In short: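 Differentiated human HepaRG cells exposed 48 h in serum-free induction medium to 8-point half-log concentrations (top 100 uM, 0.5% DMSO), in duplicate. GCLM mRNA quantified by qRT-PCR, normalized to ACTB, GAPDH, POLR2A; bidirectional fitting versus DMSO.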

[10] = read-out: Glutathione S-transferase M3 (GSTM3), GSTM3 (gene 2947); assay: LTEA_HepaRG_GSTM3: Life Technologies and Expression Analysis (LTEA) Assay for Glutathione S-transferase M3 (GSTM3) using HepaRG (AID 2283501)
In short: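 qRT-PCR read-out of GSTM3 transcript, normalized to three housekeeping genes, from human HepaRG cells after 48 h chemical exposure. Eight-point half-log series, top 100 uM, 0.5% DMSO vehicle; gain or loss fitted relative to DMSO baseline.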

Measured: AC50

Chain of Cytochrome P450 3A7 (Homo sapiens) (P24462 whole entry, looked up): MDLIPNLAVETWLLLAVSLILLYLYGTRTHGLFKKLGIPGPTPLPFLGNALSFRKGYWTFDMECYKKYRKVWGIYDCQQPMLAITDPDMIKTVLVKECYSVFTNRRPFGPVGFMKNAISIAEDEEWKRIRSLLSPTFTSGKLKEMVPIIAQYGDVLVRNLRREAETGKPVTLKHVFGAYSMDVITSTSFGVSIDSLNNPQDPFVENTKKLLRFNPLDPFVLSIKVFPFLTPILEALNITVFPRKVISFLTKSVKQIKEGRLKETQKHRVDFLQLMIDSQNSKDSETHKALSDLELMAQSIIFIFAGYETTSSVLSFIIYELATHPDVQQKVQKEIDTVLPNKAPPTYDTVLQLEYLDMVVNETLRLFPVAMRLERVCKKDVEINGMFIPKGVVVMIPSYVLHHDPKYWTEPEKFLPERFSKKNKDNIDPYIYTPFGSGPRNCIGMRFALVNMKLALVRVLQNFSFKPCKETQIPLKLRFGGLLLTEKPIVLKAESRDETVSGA

Cc1cn([C@H]2C[C@H](N=[N+]=[N-])[C@@H](CO)O2)c(=O)[nH]c1=O
inactive: [1] | [2] | [3] | [4] | [5] | [6] | [7] | [8] | [9] | [10]

Cc1oc2c(NC(=O)c3c(Cl)cccc3Cl)cccc2c1C(C)(C)O
inactive: [2] | [8]
active: [1] 31.6 µM | [3] 62.1 µM | [4] 31.5 µM | [5] 57.3 µM | [6] 38.2 µM | [7] 68.7 µM | [9] 50 µM | [10] 34.4 µM

O=c1ccc2ccccc2o1
inactive: [1] | [2] | [4] | [5] | [6] | [7] | [8] | [9] | [10]
active: [3] 36.8 µM

CCCOC(=O)c1cc(O)c(O)c(O)c1
inactive: [1] | [2] | [6] | [7] | [8] | [9] | [10]
active: [3] 30.1 µM | [4] 4.41 µM | [5] 17.9 µM

CCCCCCCCCCCC[N+](C)(C)C
inactive: [1] | [4] | [7]
active: [2] 86.6 µM | [3] 93.9 µM | [5] 85.8 µM | [6] 93.7 µM | [8] 78 µM | [9] 84.1 µM | [10] 93.9 µM

COc1cccc([C@H](O)C2CCN(CCc3ccc(F)cc3)CC2)c1OC
active: [8] 69.1 µM | [10] 72.9 µM
inactive: [1] | [2] | [3] | [4] | [5] | [6] | [7] | [9]

c1ccc(C[n+]2cccc3ccccc32)cc1
active: [1] 31.7 µM | [3] 31.7 µM | [4] 22.6 µM | [5] 33.7 µM | [6] 75 µM | [7] 85.9 µM | [8] 43.6 µM | [9] 62.7 µM
inactive: [2] | [10]

CN(C[C@@H](CC[N+]12CCC(C3CCCCC3)(CC1)CC2)c1ccc(Cl)c(Cl)c1)C(=O)c1cc(C(F)(F)F)cc(C(F)(F)F)c1
active: [1] 28.6 µM | [2] 68.8 µM | [3] 12.5 µM | [4] 22.4 µM | [5] 23.4 µM | [6] 34.2 µM | [7] 60.9 µM | [9] 91.2 µM | [10] 15.8 µM
inactive: [8]

O=C1CCC(C2CCCCC2)CC1
inactive: [1] | [2] | [3] | [4] | [5] | [6] | [7] | [8] | [9] | [10]

CCOC(=O)O[C@H](C)OC(=O)c1ccc2c(c1)cc(C(=O)NC1CCN(C(C)C)CC1)n2Cc1cc(-c2ccc(Cl)s2)on1
inactive: [1] | [2] | [3] | [4] | [5] | [6] | [7] | [8] | [9] | [10]

CC(C)(C)c1csc(-c2cc3cc(OCc4ccccc4CC(=O)O)ccc3o2)n1
inactive: [1]
active: [2] 81.3 µM | [3] 32.6 µM | [4] 23.3 µM | [5] 22.5 µM | [6] 31.9 µM | [7] 77.2 µM | [8] 12.1 µM | [9] 85.4 µM | [10] 37.7 µM

CCO[Si](CCCNC(N)=O)(OCC)OCC
inactive: [1] | [2] | [3] | [4] | [5] | [6] | [7] | [8] | [9] | [10]

CCCCCCCCN(C)CCCCCCCC
inactive: [1] | [2] | [3] | [4] | [5] | [6] | [7] | [8] | [9] | [10]

CCCCCCCCCC(=O)O
inactive: [1] | [2] | [3] | [4] | [5] | [6] | [7] | [8] | [9] | [10]

O=C=NCCCCCCN=C=O
inactive: [1] | [2] | [3] | [4] | [5] | [6] | [7] | [8] | [9] | [10]

O=C(O)Cc1cc(I)c(Oc2ccc(O)c(I)c2)c(I)c1
inactive: [7] | [10]
active: [1] 0.0294 µM | [2] 0.0881 µM | [3] 89.8 µM | [4] 0.063 µM | [5] 56.8 µM | [6] 84.7 µM | [8] 70.3 µM | [9] 79 µM

CN(C)C(=O)C1(N2CCCCC2)CCN(CC[C@@]2(c3ccc(Cl)c(Cl)c3)CN(C(=O)c3ccccc3)CCO2)CC1
active: [1] 24.7 µM | [3] 17 µM | [5] 25.2 µM | [6] 22 µM | [7] 88.3 µM | [8] 37.8 µM | [9] 88.3 µM | [10] 27.3 µM
inactive: [2] | [4]

CC(C)(C)c1cc(/C=C2\SC(N)=NC2=O)cc(C(C)(C)C)c1O
inactive: [4] | [10]
active: [1] 27.6 µM | [2] 93.5 µM | [3] 14.8 µM | [5] 25.2 µM | [6] 91.4 µM | [7] 14.5 µM | [8] 21.5 µM
